Measured values published in PubChem BioAssay AID1159580 (chemical genetic matrix, 2015).
The whole screen tested about 5,500 compounds, of which about 2,000 (36%) were called active. Not shown: some 18% with an inconclusive outcome. No stated cut-off is given here; in the data, active means normalized growth mostly below about 0.91 (no sharp cut-off); inconclusive means no clear call, values can overlap the other calls; inactive means mostly above about 0.92. The list shows a part of the results.

Test: chemical genetic growth profiling, strain panel (AID 1159580);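 further: tested at 20 µM; growth read once vehicle control cultures reached saturation at 30 °C; 1 = growth at the plate median or of vehicle wells; lower values mean less growth of the strain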
Settings: growth OD

Measured: normalized growth

NC1=NCCN1CC(=O)O
inactive: S. cerevisiae deletion strains, locus YJR043C, strain POL32, hits give low values 0.98 | S. cerevisiae deletion strains, locus YJR066W, strain TOR1, hits give low values 0.989 | S. cerevisiae deletion strains, locus YKL009W, strain mrt4, hits give low values 0.968 | S. cerevisiae deletion strains, locus YKL068W, hits give low values 0.986 | S. cerevisiae deletion strains, locus YKL085W, strain MDH1 (second series), hits give low values 0.983 | S. cerevisiae deletion strains, locus YKL085W, strain MDH1, hits give low values 0.983 | S. cerevisiae deletion strains, locus YKL160W, strain elf1, hits give low values 1.04 | S. cerevisiae deletion strains, locus YKL190W, strain CNB1, hits give low values 0.978 | S. cerevisiae deletion strains, locus YKR001C, strain vps1, hits give low values 0.989 | S. cerevisiae deletion strains, locus YKR026C, strain gcn3, hits give low values 1.03 | S. cerevisiae deletion strains, locus YKR091W, strain srl3, hits give low values 1.01 | S. cerevisiae deletion strains, locus YLL001W, strain dnm1, hits give low values 0.984 | S. cerevisiae deletion strains, locus YLL026W, hits give low values 1.01 | S. cerevisiae deletion strains, locus YLL041C, strain sdh2, hits give low values 1.01 | S. cerevisiae deletion strains, locus YLR027C, strain aat2, hits give low values 1.02 | S. cerevisiae deletion strains, locus YLR039C, strain RIC1, hits give low values 0.964 | S. cerevisiae deletion strains, locus YLR058C, strain SHM2, hits give low values 0.975 | S. cerevisiae deletion strains, locus YLR102C, strain apc9, hits give low values 0.986 | S. cerevisiae deletion strains, locus YLR113W, strain HOG1, hits give low values 0.983 | S. cerevisiae deletion strains, locus YLR221C, strain rsa3, hits give low values 0.987 | S. cerevisiae deletion strains, locus YLR258W, strain gsy2, hits give low values 0.996 | S. cerevisiae deletion strains, locus YLR262C, strain YPT6 (second series), hits give low values 1.02 | S. cerevisiae deletion strains, locus YLR262C, strain YPT6, hits give low values 0.958 | S. cerevisiae deletion strains, locus YLR268W, strain sec22, hits give low values 0.99 | S. cerevisiae deletion strains, locus YLR320W, strain mms22, hits give low values 0.957 | S. cerevisiae deletion strains, locus YLR330W, strain CHS5, hits give low values 1 | S. cerevisiae deletion strains, locus YLR342W, strain FKS1 (second series), hits give low values 1.01 | S. cerevisiae deletion strains, locus YLR342W, strain FKS1, hits give low values 1.02 | S. cerevisiae deletion strains, locus YLR357W, strain rsc2, hits give low values 1.03 | S. cerevisiae deletion strains, locus YLR370C, strain arc18, hits give low values 1.01 | S. cerevisiae deletion strains, locus YLR371W, strain rom2, hits give low values 0.996 | S. cerevisiae deletion strains, locus YLR384C, strain iki3, hits give low values 1.01 | S. cerevisiae deletion strains, locus YLR418C, strain cdc73, hits give low values 0.995 | S. cerevisiae deletion strains, locus YML016C, strain PPZ1, hits give low values 0.986 | S. cerevisiae deletion strains, locus YML032C, strain rad52, hits give low values 0.994 | S. cerevisiae deletion strains, locus YML120C, strain ndi1, hits give low values 0.998 | S. cerevisiae deletion strains, locus YML124C, strain tub3, hits give low values 0.995 | S. cerevisiae deletion strains, locus YMR058W, strain fet3, hits give low values 1.02 | S. cerevisiae deletion strains, locus YMR078C, strain ctf18, hits give low values 0.994 | S. cerevisiae deletion strains, locus YMR125W, strain sto1, hits give low values 1.02 | S. cerevisiae deletion strains, locus YMR129W, hits give low values 1 | S. cerevisiae deletion strains, locus YMR205C, strain PFK2, hits give low values 1.02 | S. cerevisiae deletion strains, locus YMR223W, strain ubp8, hits give low values 0.992 | S. cerevisiae deletion strains, locus YMR231W, strain pep5, hits give low values 1.02 | S. cerevisiae deletion strains, locus YMR307W, strain GAS1, hits give low values 1.05 | S. cerevisiae deletion strains, locus YNL067W, strain RPL9B, hits give low values 0.966 | S. cerevisiae deletion strains, locus YNL071W, strain lat1, hits give low values 0.983 | S. cerevisiae deletion strains, locus YNL153C, strain GIM3, hits give low values 0.989 | S. cerevisiae deletion strains, locus YNL183C, strain NPR1, hits give low values 0.919 | S. cerevisiae deletion strains, locus YNL209W, strain ssb2, hits give low values 1.03 | S. cerevisiae deletion strains, locus YNL233W, strain BNI4, hits give low values 0.974 | S. cerevisiae deletion strains, locus YNL248C, strain rpa49, hits give low values 1.03 | S. cerevisiae deletion strains, locus YNL250W, strain rad50, hits give low values 0.973 | S. cerevisiae deletion strains, locus YNL271C, strain bni1, hits give low values 0.998 | S. cerevisiae deletion strains, locus YNL298W, strain CLA4, hits give low values 0.996 | S. cerevisiae deletion strains, locus YNL307C, strain MCK1, hits give low values 0.993 | S. cerevisiae deletion strains, locus YNL322C, strain KRE1 (second series), hits give low values 1.02 | S. cerevisiae deletion strains, locus YNR049C, strain mso1, hits give low values 1.01 | S. cerevisiae deletion strains, locus YNR052C, strain pop2, hits give low values 0.998 | S. cerevisiae deletion strains, locus YOL006C, strain TOP1, hits give low values 0.944 | S. cerevisiae deletion strains, locus YOL012C, strain htz1 0.788 | S. cerevisiae deletion strains, locus YOL147C, strain pex11, hits give low values 0.995 | S. cerevisiae deletion strains, locus YOR001W, strain rrp6, hits give low values 0.966 | S. cerevisiae deletion strains, locus YOR061W, strain CKA2, hits give low values 0.958 | S. cerevisiae deletion strains, locus YOR069W, strain VPS5, hits give low values 0.995 | S. cerevisiae deletion strains, locus YOR070C, strain gyp1, hits give low values 1.02 | S. cerevisiae deletion strains, locus YOR080W, strain dia2, hits give low values 1.03 | S. cerevisiae deletion strains, locus YOR083W, strain WHI5, hits give low values 0.959 | S. cerevisiae deletion strains, locus YOR106W, strain vam3, hits give low values 1.03 | S. cerevisiae deletion strains, locus YOR136W, strain idh2, hits give low values 0.986 | S. cerevisiae deletion strains, locus YOR144C, strain elg1, hits give low values 0.992 | S. cerevisiae deletion strains, locus YOR184W, strain ser1, hits give low values 1.01 | S. cerevisiae deletion strains, locus YOR231W, strain MKK1, hits give low values 0.966 | S. cerevisiae deletion strains, locus YOR265W, strain rbl2, hits give low values 0.994 | S. cerevisiae deletion strains, locus YOR270C, strain vph1, hits give low values 0.924 | S. cerevisiae deletion strains, locus YOR290C, strain snf2, hits give low values 1.01 | S. cerevisiae deletion strains, locus YOR316C, strain cot1, hits give low values 0.989 | S. cerevisiae deletion strains, locus YPL051W, strain arl3, hits give low values 0.997 | S. cerevisiae deletion strains, locus YPL055C, strain LGE1, hits give low values 0.918 | S. cerevisiae deletion strains, locus YPL078C, strain atp4, hits give low values 1.03 | S. cerevisiae deletion strains, locus YPL106C, strain sse1, hits give low values 1.01 | S. cerevisiae deletion strains, locus YPL240C, strain hsp82, hits give low values 1.01 | S. cerevisiae deletion strains, locus YPL256C, strain CLN2, hits give low values 0.953 | S. cerevisiae deletion strains, locus YPR119W, strain clb2, hits give low values 0.983 | S. cerevisiae deletion strains, locus YPR141C, strain kar3, hits give low values 0.988 | S. cerevisiae deletion strains, locus YPR163C, strain tif3, hits give low values 0.986 | S. cerevisiae deletion strains, locus YPR167C, strain met16, hits give low values 0.993 | S. cerevisiae deletion strains, strain wtn01, hits give low values 0.995 | S. cerevisiae strains, strain wild type, hits give low values 0.982
